High-throughput results from PubChem BioAssay.
HP1b binding inh: HP1-beta chromodomain-methylated histone interaction inhibition; 390,000 compounds, 0.56% hits; Potency, µM (titrated, usually from 114 µM), for inactives: at the highest dose activity change, negative = inhibition, usual class: inhibitors; AlphaScreen HP1-beta / biotin-H3K9me3 peptide binding; P83916; also: potency is read from the fitted curve at half-maximal effect; nearly all actives have a fitted effect of over 70% in size
Target sequence (P83916 whole entry, looked up): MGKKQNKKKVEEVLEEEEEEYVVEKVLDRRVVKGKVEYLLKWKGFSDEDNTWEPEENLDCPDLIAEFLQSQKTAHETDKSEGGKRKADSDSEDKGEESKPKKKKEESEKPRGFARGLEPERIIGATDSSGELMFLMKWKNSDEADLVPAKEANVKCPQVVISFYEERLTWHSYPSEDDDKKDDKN
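HP1-beta protein (50 nM final) preincubated 30 min at room temperature with biotinylated H3(1-18)K9me3 peptide (50 nM) in PBS pH 7.4, 0.01% Tween-20, then compound added for 30 min. AlphaScreen streptavidin donor/nickel chelate acceptor beads (10 ug/mL final), 30 min dark, luminescence read.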
G9a block: blocks human histone lysine methyltransferase G9a; Q96KQ7; G9a H3K9 monomethylation, AlphaScreen, 2 h; Potency, µM (series often up to 102 µM), for the others: at the top dose activity, negative = inhibition, usual class: inhibitors; 350,000 compounds, 8.8% hits; AID 504332; also: potency is read from the fitted curve at half-maximal effect; % is scaled to controls: 0 for no effect and ±100 for the full control effect; nearly all actives have a fitted effect of over 75% in size
Target sequence (Q96KQ7 913-1193 limits assumed): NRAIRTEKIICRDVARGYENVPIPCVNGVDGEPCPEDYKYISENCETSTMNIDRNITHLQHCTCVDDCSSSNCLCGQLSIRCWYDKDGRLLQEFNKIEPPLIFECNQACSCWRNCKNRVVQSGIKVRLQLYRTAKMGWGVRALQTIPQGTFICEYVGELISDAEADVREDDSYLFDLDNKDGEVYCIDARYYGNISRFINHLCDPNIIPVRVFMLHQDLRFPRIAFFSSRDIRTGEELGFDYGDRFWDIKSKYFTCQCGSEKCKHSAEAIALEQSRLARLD
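G9a (20 nM) preincubated 15 min RT with compounds, then 500 nM biotinylated H3K9 peptide and 20 uM SAM added; 2 h RT reaction. Monomethyl-H3K9 product detected by AlphaScreen with anti-H3K9me1 antibody, streptavidin donor and anti-rabbit IgG acceptor beads.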
BAZ2B block: inhibitors of human BAZ2B bromodomain; Q9UIF8; AlphaScreen BAZ2B-H3K14Ac peptide displacement; Potency, µM (series often up to 114 µM), for the others: at the highest dose activity change, negative = inhibition, usual class: inhibitors; 360,000 compounds, 4.4% hits; AID 504333; also: potency is read from the fitted curve at half-maximal effect; % is scaled to controls: 0 for no effect and ±100 for the full control effect; nearly all actives have a fitted effect of over 60% in size
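Protein-peptide AlphaScreen: BAZ2B 50 nM, b-H3K14Ac 50 nM, 1x PBS pH 7.4 + 0.01% Tween-20. Preincubation 30 min RT; cpd 30 min RT (top 110 uM); beads 20 min RT, light-protected.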
JMJD2A Tudor inh: JMJD2A Tudor domain (human) inhibition. AlphaScreen JMJD2A-Tudor / H3K4me3 peptide binding. AID 504339. Potency, µM (series often up to 114 µM), for the others: at the highest dose activity change, negative = inhibition, hits mostly inhibitors. O75164. 390,000 compounds, 4.4% hits; also: potency is read from the fitted curve at half-maximal effect; % is scaled to controls: 0 for no effect and ±100 for the full control effect; nearly all actives have a fitted effect of over 50% in size
CtBP-E1A inh: blocks the CtBP interaction with E1A | AlphaScreen GST-E1A/His-CtBP binding, 1536-well; hits give low values | activity change, % (concentration not given with the values) | 340,000 compounds, 0.49% hits; in the data active = activity change below about -65%; inconclusive = mostly about -30% to -63%; also: % is scaled to controls: 0 for no effect and ±100 for the full control effect
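Protein mix (5X: 125 nM each GST-E1A, His-CtBP) was incubated with pinned compound 2 h at 37 deg C in dark, in 50 mM Tris pH 8.0 buffer with 300 mM NaCl. Glutathione donor and nickel acceptor beads followed; AlphaScreen signal read after 1 h.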
Six1-Eya2 inh: inhibitors of human Six1/Eya2 interaction | Q15475+O00167 | AlphaScreen GST-Six1/His-Eya2 binding, biochemical; hits give low values | activity change, % (no concentration beside the values) | 360,000 compounds, 0.56% hits | AID 651725; in the data active = activity change below about -65%; inconclusive = mostly about -30% to -63%; also: % is scaled to controls: 0 for no effect and ±100 for the full control effect
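AlphaScreen luminescence read after one hour at 37 °C in darkness. Pin-transferred compounds met GST-Six1 and His-Eya2 protein (5X stock 250 nM/500 nM) plus glutathione donor and Ni-chelate acceptor beads (5X, 50 ug/mL).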
Active calls of the source: *; ? = inconclusive; nt = no result given; ! = not active in a repeat; [ ] = remark or other dose. An excerpt weighted towards active compounds, which were near 10% of everything screened. Unless noted, calls follow the shape of the dose curve; as a rule, active = well fitted inhibition curve with a large enough effect; inconclusive = small, poorly fitted or top-dose-only effect; inactive = no such curve, though single readings can be large or run the other way.

SMILES	HP1b binding inh	G9a block	BAZ2B block	JMJD2A Tudor inh	CtBP-E1A inh	Six1-Eya2 inh
C[C@@H]1CN([C@@H](C)CO)S(=O)(=O)c2ccc(-c3ccccc3)cc2O[C@@H]1CN(C)Cc1ccccc1C(=O)O	nt	nt	nt	nt	7	2
O=C1c2ccccc2C(=O)N1c1cccc(-c2csc(Nc3ccc4c(c3)OCO4)n2)c1	nt	8.9µM*	?	nt	nt	nt
CC(=O)N1CCc2c(sc(NC(=O)CS(=O)(=O)c3ccc(F)cc3)c2C(N)=O)C1	1%	50µM*	-35%	-10%	-4	-6
N#C/C(=C/c1ccco1)C(N)=S	-1%	nt	?	-24%	-26	-7
O=C(O)c1ccc(CSc2nnnn2-c2ccc(F)cc2)cc1	-7%	-12%	-1%	-10%	7	-5
COc1ccc(CCNCCC(=O)Nc2c(C)cc(C)cc2C)cc1OC	17%	5%[59 µM]	-6%	-21%	6	5
CCCCCCCCCCCCCCCCCCNC(=O)OCC(COP(=O)([O-])OCC[n+]1ccsc1)OC (stereo not given)	nt	21µM*	nt	nt	nt	nt
Cc1sc(N/N=C/c2cc([N+](=O)[O-])ccc2O)nc1-c1ccccc1	16%	5%	-8%	22µM*	nt	-11
Cc1nnc(SCC(=O)Nc2cccc(S(=O)(=O)N3CCCCC3)c2)s1	13%	10%[2.33 µM]	-3%	-11%	nt	0
COc1ccc(-c2ccnc(SCC(=O)N3CCN(c4ccccc4)CC3)n2)cc1	42%	5%	-14%	-12%	nt	2
CCN(Cc1ccccc1)C(=O)C1CCN(S(=O)(=O)c2ccc3c(c2)OCCO3)CC1	22%	18%	-11%	-13%	6	5
CC1CCN(Cc2c(C(=O)O)nnn2-c2nonc2N)CC1	30%	50µM*	?	-16%	-5	15
COC(=O)C1CCN(C(=O)COC(=O)c2ccc(OC)c(S(=O)(=O)N3CCCc4ccccc43)c2)CC1	13%	79µM*	5%	-18%	nt	-24
COc1ccc(OCC(=O)Nc2ccc(NC(=O)c3ccccc3Cl)c(OC)c2)cc1	27%	34%	-18%	-16%	-18	-8
O=C(Cn1c(-c2cccs2)cc2cc(Cl)ccc21)N1CCN(c2ccccc2F)CC1	2%	-6%[59 µM]	-1%	?	nt	nt
COc1ccc(N2CC(C(=O)Nc3nnc(SCc4ccccn4)s3)CC2=O)cc1 (stereo not given)	22%	50µM*	-6%	-15%	6	0
Cc1occc(=O)c1O	23%	?	?	25µM*	-15	4
O=C(NCc1ccc2[nH]c3c(c2c1)CCCC3)c1ccc(S(=O)(=O)N2CCCCC2)cc1	7%	71µM*	-32%	-21%	-27	-10
CN(C)c1ccc(/C=N/OC(=O)Nc2ccccc2)cc1	-6%	-12%	71µM*	-34%	-10	-9
O=C(Cc1nnc(-c2cc3ccccc3[nH]2)s1)Nc1cc(C(F)(F)F)ccc1Cl	nt	nt	nt	-14%	nt	nt
CCN(CC)c1ccc(/C=N/NC(=O)c2ccco2)c(O)c1	48%	nt	?	-34%	?	-65*
COc1ccccc1CN1CC(C(=O)NCc2ccc(SC)cc2)CCC1=O (stereo not given)	22%	25%	-15%	-15%	1	-14
O=[N+]([O-])c1cc(S(=O)(=O)Nc2ccccc2)ccc1NCc1ccccc1	-33%	?	?	?	11	-3
CCCCn1cnc2c(c(CC#N)nn2-c2ccccc2)c1=N	10%	nt	nt	-13%	0	-1
C/C(=N\NC(=O)c1ccc(NS(=O)(=O)c2cccs2)cc1)c1ccc(O)cc1O	36%	nt	10µM*	-16%	?	?
SMILES	HP1b binding inh	G9a block	BAZ2B block	JMJD2A Tudor inh	CtBP-E1A inh	Six1-Eya2 inh
Cc1ccccc1CN1CC2=C(CCN(Cc3ccccc3)C2=O)N2CCN=C12	nt	nt	nt	nt	2	-4
Cc1c(NS(=O)(=O)c2ccc(N3CCN(C)CC3)c([N+](=O)[O-])c2)c(=O)n(-c2ccccc2)n1C	10%	?	-23%	-16%	2	2
Cc1cc(Br)ccc1NC(=O)CN(C)C(=O)c1cc([N+](=O)[O-])ccc1N1CCOCC1	5%	3.5µM*	5%	-21%	-19	6
Cc1nc(-c2cccc(NS(=O)(=O)c3cccc4ccccc34)c2)cs1	18%	?	-11%	-29%	4	-2
Cn1c(=O)c2c(nc(CN3CCc4ccccc4C3)n2Cc2ccccc2F)n(C)c1=O	42%	18µM*	-19%	-27%	-7	-1
O=C(NC(=S)Nc1cccnc1)c1cccc(Br)c1	-19%	35µM*	-16%	-19%	-3	9
O=c1[nH]cnc(O)c1C(c1ccc2c(c1)OCO2)c1c(O)nc[nH]c1=O	16%	50µM*	-18%	-18%	nt	4
O=[N+]([O-])c1cc2oc3c(c2c(C=NCc2ccccc2)c1O)CCCC3	?	3%[59 µM]	-30%	71µM*	3	-16
O=C(/C=C/[C@H]1O[C@@H](n2cnc3c(NC(=O)c4ccccc4)ncnc32)[C@H](O)[C@@H]1O)NCCc1ccc(F)cc1	nt	nt	nt	nt	1	6
CCOc1ccc(OCCCC(=O)N(C)CC(=O)Nc2ccc(N3CCOCC3)cc2)cc1	-9%	35µM*	-5%	-18%	-20	1
CCOc1ccccc1NC(=O)c1cc(S(=O)(=O)N2CCOCC2)ccc1C	2%	-2%[0.501 µM]	-8%	-15%	-5	12
COc1ccc(NC(=O)CN2C(=O)CCn3nc(-c4cccn4C)cc32)cc1	-4%[57 µM]	-36%[59 µM]	?	?	nt	nt
CCOC(=O)c1c2n(c3ccc(O)cc13)CCC2	64%	-6%[59 µM]	5%	-18%[11.4 µM]	8	-6
CC(C)CCn1nnnc1C(c1ccc(N(C)C)cc1)N1CCN(C(=O)c2ccco2)CC1 (stereo not given)	-20%	50µM*	?	?	-13	-13
COc1ccc(C2CC(=O)c3cnc4c(-c5ccc(F)cc5)c(C)nn4c3C2)cc1OC (stereo not given)	30%	4%[59 µM]	-16%	7%	nt	nt
COc1ccc2c(c1)-c1nc(NC(=O)c3ccc(C)cc3)sc1CC2	34%	-32%[59 µM]	0%	-21%	nt	nt
Cc1ccc(C(=O)N/C(=C\c2cccs2)C(=O)NCCCn2ccnc2)cc1C	13%	12%	50µM*	?	-15	-14
CCOc1ccc(S(=O)(=O)NCC(c2ccc(N(C)C)cc2)N2CCc3ccccc32)cc1 (stereo not given)	?	?	6.3µM*	13µM*	nt	nt
Cc1cccc(-c2ccc(O)cc2CN2CCN(c3ncc(Cc4ccccc4)cn3)CC2)c1	nt	nt	nt	nt	0	-14
CCN1C(=NCC(C)C)N[C@@H](c2cccc(F)c2)C(C(=O)OC)=C1C	46%	40µM*!	?	?	-2	1
CCN(CC)S(=O)(=O)c1ccc(N2CCOCC2)c(NC(=O)c2ccc(N3CCCC3=O)cc2)c1	16%	50µM*	-1%	-14%	7	6
CC1CCCC(NC(=O)COC(=O)c2ccc(N(C)C)cc2)C1C (stereo not given)	29%	-24%	-6%	-9%	4	-6
CC1CCCC(O)(C(C(=O)O)c2ccccc2)C1 (stereo not given)	29%[57 µM]	nt	nt	3%	4	5
